The panel holds about 83,000 compounds, 20% with a hit somewhere; the sample as a whole holds those more often.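 Percent growth is the endpoint: 0 to 100 indicates growth inhibition (40 means 60% inhibition), 0 means no net growth, and negative values indicate cell death.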 Unmarked numbers belong to inactive results. Active and inactive are the calls of the source.
system: MOLT-4 leukemia; test: NCI-60 one-dose screen, 48 h (100 = growth as untreated, 0 = no growth, -100 = all killed); settings: 10 µM unless noted
Method: Growth inhibition of the MOLT-4 human tumor cell line is measured as a screen for anti-cancer activity. Cells are grown in 96 well plates and exposed to the test compound for 48 hours. Compounds are tested at a single concentration, which is 10^-5 M for most compounds. The reported endpoint is percent growth (GI% or GIPRCNT), where numbers from 0 - 100% represent growth inhibition, and numbers from -100% - 0 represent cell death. For example, a value of 40 represents 60% growth inhibition. A value of 0 means no net growth occurred over the course of the experiment. A value of -40 indicates 40% of cells at the beginning of the experiment died by the end of the experiment. A value of -100 means all cells are dead at the end of the experiment.
NCI-60 Human Tumor Cell Lines Screen was performed using the standard one-dose NCI protocol, which is described in more detail at https://dtp.cancer.gov/discovery_development/nci-60/default.htm.
Compounds with GIPRCNT values below 10 were considered active. Activity score was based on GIPRCNT using the following formula: […]
Score is 0 for GIPRCNT values of 100 or above, 50 for GIPRCNT values of 0, and 100 for GIPRCNT values of -100.

**Q.** With `C1CN(SSN2CCOCC2)CCO1` as the compound, how does the growth read?
**A.** 50.4% [100 µM]

**Q.** For `O=C(Nc1ccccc1)Nc1ncnc2c1ncn2-c1ccc(Cl)cc1`, which growth is on record?
**A.** 84.2%

**Q.** How did the growth turn out when `CCCC/C(CC)=N\NS(=O)(=O)c1ccc([N+](=O)[O-])cc1` was run?
**A.** 101%

**Q.** `C=C1C(=O)O[C@H]2[C@H]1CC/C(COC(=O)C(=O)c1cn(C)c3ccc(Cl)cc13)=C\CC[C@@]1(C)O[C@@H]21` was tested. Which growth did it give?
**A.** -15.4% (active)

**Q.** `CCSC(SCC)c1ccc(Cl)cc1` was tested. Which growth did it give?
**A.** 110%

**Q.** For `O=S(=O)(NCCNc1nccc(-c2c(-c3ccc(F)c(O)c3)nc3occn23)n1)c1ccc(Cl)cc1`, which growth is on record?
**A.** 84.1%

**Q.** With `COC(=O)[C@@H](CCCCNC(=O)[C@]12CCC(C)(C)C[C@@H]1C1=CC[C@@H]3[C@@]4(C)C/C(=C/c5ccco5)C(=O)C(C)(C)[C@@H]4CC[C@@]3(C)[C@]1(C)CC2)NC(=O)[C@]12CCC(C)(C)C[C@@H]1C1=CC[C@@H]3[C@@]4(C)C/C(=C/c5ccco5)C(=O)C(C)(C)[C@@H]4CC[C@@]3(C)[C@]1(C)CC2` as the compound, how does the growth read?
**A.** 97%

**Q.** How did the growth turn out when `CC(C)COc1nc2c(c(=O)n(C)c(=O)n2C)n1C` was run?
**A.** 93.3%

**Q.** How did the growth turn out when `OCCn1cc(-c2nc(-c3c[nH]c4ncccc34)cs2)c2ccccc21` was run?
**A.** 71.2%

**Q.** Which growth does the source give for `Cc1nc2sc(C(=O)Nc3cccc(Br)c3)c(N)c2cc1C(O)c1ccccc1` (stereo not given) here?
**A.** 17.1%

**Q.** How did the growth turn out when `Nc1c(C(=O)Nc2ccncc2)sc2nc3c(cc12)C(O)CCC3` (stereo not given) was run?
**A.** 98%

**Q.** Which growth does the source give for `Cc1c2cnccc2c(C)c2c1c1cc(C#N)ccc1n2C` here?
**A.** -11.2% (active)

**Q.** How did the growth turn out when `CCNCCNc1cc(-c2ccc(C(F)(F)F)cc2)c(C#N)c2nc3ccccc3n12` was run?
**A.** -32.7% (active)

**Q.** For `COc1ccc(NC(=O)c2sc3nc(C)c(C(=O)/C=C/c4ccccc4)cc3c2N)cc1`, which growth is on record?
**A.** 27.6%

**Q.** `COc1cc2c(c(OC)c1OC)CCC(c1cccc(C(=O)Nc3ccc(C#N)cc3)c1)O2` (stereo not given) was tested. Which growth did it give?
**A.** -14.4% (active)

**Q.** For `CC(=O)N1N=C(c2ccc(Nc3nc(Nc4ccccc4)nc(Nc4ccccc4)n3)cc2)CC1c1cccc([N+](=O)[O-])c1` (stereo not given), which growth is on record?
**A.** 84.5%

**Q.** For `CCN(CC)CCn1c2ccc(OC)cc2c2sc3cc(OC)ccc3c(=O)c21`, which growth is on record?
**A.** 3.81% (active)

**Q.** How did the growth turn out when `CCCOC(=O)Nc1nc2ccc(SCC(C)C)cc2s1` was run?
**A.** 33.8%

**Q.** Which growth does the source give for `COc1ccc(C(=O)/C=C/c2c(C(F)(F)F)nc3ccccn23)cc1OC` here?
**A.** 7.14% (active)

**Q.** With `Nc1ncnc2c1C(c1ccccc1)c1ccc3ccccc3c1O2` (stereo not given) as the compound, how does the growth read?
**A.** 68.4%

**Q.** Which growth does the source give for `O=C1/C(=C/c2ccccc2Br)COc2ccc(O)cc21` here?
**A.** 27.2%

**Q.** `COc1cc(-c2csc(NC(=O)c3ccc(N4CCOCC4)c(C(F)(F)F)c3)n2)cc(OC)c1OC` was tested. Which growth did it give?
**A.** 10.1%

**Q.** Which growth does the source give for `COc1cc(NS(=O)(=O)c2ccc(-c3cnc(C4CC4)o3)cc2)ccc1F` here?
**A.** 31.9%

**Q.** For `O=C(CN1C(=O)S/C(=C\c2ccccc2)C1=O)Nc1ncc(Cc2ccccc2Cl)s1`, which growth is on record?
**A.** 85.9%

**Q.** For `CCCCNC(=O)CC1=C(C)/C(=C/c2[nH]c(-c3ccc[nH]3)cc2OC)N=C1C`, which growth is on record?
**A.** 7.6% (active)

**Q.** For `O=C(O)c1cn(C2CC2)c2cc(N3CCN(C(=O)N(c4ccccc4)c4nc(-c5ccccc5)cs4)CC3)c(F)cc2c1=O`, which growth is on record?
**A.** 2.43% (active)

**Q.** How did the growth turn out when `CS(=O)(=O)c1ccc(-c2cnn3ccc(-c4cccc(S(=O)(=O)C5CC5)c4)nc23)cc1` was run?
**A.** 15.3%

**Q.** `CSc1oc(C)nc1[P+](c1ccccc1)(c1ccccc1)c1ccccc1` was tested. Which growth did it give?
**A.** 68%

**Q.** Which growth does the source give for `CCCCCCC12CCC(=O)N1CCc1cncn12` (stereo not given) here?
**A.** 104%

**Q.** For `COc1cc(C2CC(c3ccc(Nc4nc(Nc5ccc(Cl)cc5)nc(Nc5ccc(Cl)cc5)n4)cc3)=NN2C(C)=O)cc(OC)c1OC` (stereo not given), which growth is on record?
**A.** 79%

**Q.** For `Oc1c(I)cc(I)cc1CNCCN(Cc1ccccn1)Cc1ccccn1`, which growth is on record?
**A.** -29.5% (active)

**Q.** With `N=C(N)c1ccc(-c2ccc(-c3ccc(Cl)cc3Cl)s2)cc1` as the compound, how does the growth read?
**A.** -24.3% (active)

**Q.** With `COC12C=C/C(=C(/C(=O)OCc3ccncn3)C(=O)CCCCCCCCC3(OC)C=C/C(=C(/C(=O)OCc4ccncn4)C(=O)CCCCCCCC1)O3)O2` as the compound, how does the growth read?
**A.** -7.71% (active)

**Q.** How did the growth turn out when `COc1cc2c(c(OC)c1OC)CCC(c1cccc(NC(=O)c3ccc(Br)cc3)c1)O2` (stereo not given) was run?
**A.** 41.1%

**Q.** How did the growth turn out when `O=C(CSc1nc2ccc([N+](=O)[O-])cc2[nH]1)Nc1ccc([N+](=O)[O-])cc1` was run?
**A.** 5.72% (active)

**Q.** How did the growth turn out when `COc1ccc(/C=N\Nc2nc(SCCC(C)C)nc(-c3ccc(OC)cc3)c2C#N)cc1` was run?
**A.** 65.1%

**Q.** How did the growth turn out when `CCO/C=N/C1=C(C#N)C(c2ccc(Cl)cc2)c2sc3c(F)cccc3c2O1` (stereo not given) was run?
**A.** 71.5%

**Q.** Which growth does the source give for `C=CCn1c(SCC(=O)Nc2ccc(C(=O)/C=C/c3ccc(Cl)cc3)cc2)nnc1-c1ccc(Br)cc1` here?
**A.** 63.1%

**Q.** How did the growth turn out when `CC(=O)N1N=C(c2ccc(Nc3nc(Nc4ccccc4)nc(Nc4ccccc4)n3)cc2)CC1c1ccccc1` (stereo not given) was run?
**A.** 75.1%

**Q.** With `COc1ccc(NC2=C(I)C(=O)c3ncccc3C2=O)cc1` as the compound, how does the growth read?
**A.** -31.7% (active)

Source: PubChem BioAssay (NCI)
